Source: PubChem BioAssay
The source made the active and inactive calls. Unless noted, the rule behind the calls is not given here.

Columns and labels:
[1] = system: Wnt5a (protein binding on small-molecule microarray); experiment: Wnt5a binders on small-molecule microarray, primary screen, biophysical, 635/667 nm fluorescence (AID 1142); settings: 635 nm fluorescence, higher = more signal;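 note: fluorescence read at 667 nm with signal to noise per printed feature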
[2] = cell viability in Huh7 cells, primary screen, cytotoxicity control for HCV replication inhibitor project, CellTiter-Glo luminescence, basal, 48 h (AID 1143); settings: Huh7 HCV replicon, higher = more signal, called active from +8 up or from −8 down;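 note: Huh7 hepatoma cells carrying a hepatitis C replication reporter with no stimulus; test concentration not given here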
[3] = P. aeruginosa biofilm formation inhibitors, primary screen, PAO1 strain, BacTiter-Glo luminescence, LB-PBS (AID 1144); settings: 12 h, higher = more signal
[4] = CREB reporter modulators without forskolin, primary screen, cell-based, PC12, CRE-LacZ reporter, unstimulated (AID 1145); settings: no forskolin, luminescence, 4.5 h, higher = more signal, called active from +8 up or from −8 down
[5] = CREB reporter modulators under forskolin, primary screen, cell-based, PC12, CRE-LacZ reporter, forskolin-stimulated (AID 1146); settings: luminescence, 4.5 h, higher = more signal, called active from +8 up or from −8 down;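 note: PC12 cells with 6xCRE LacZ reporter stimulated by forskolin 10 µM; beta-galactosidase reporter signal reflecting CREB driven transcription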
[6] = target: Streptavidin (Streptomyces avidinii) (UniProt P22629); experiment: streptavidin binders on small-molecule microarray, primary screen, artefact control for SMM compound annotation, biophysical, 635/667 nm fluorescence (AID 1147); settings: streptavidin binding, higher = more signal;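 note: signal reflects streptavidin binding to arrayed compounds as a control protein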
Streptavidin (Streptomyces avidinii), sequence (P22629 whole entry, looked up): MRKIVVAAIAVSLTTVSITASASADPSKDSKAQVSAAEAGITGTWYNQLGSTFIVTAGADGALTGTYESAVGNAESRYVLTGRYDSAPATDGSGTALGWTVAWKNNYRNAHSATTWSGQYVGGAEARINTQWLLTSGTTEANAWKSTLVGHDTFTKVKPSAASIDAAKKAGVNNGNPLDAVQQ

[7] = small-molecule binders of probe aInhba, primary screen, biochemical, small-molecule microarray, 635/667 nm fluorescence (AID 1148); settings: higher = more signal;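 note: score merges 667nm spot fluorescence with signal-to-noise for antibody binding to printed compounds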
[8] = target: Torsin-1A (Homo sapiens) (UniProt O14656); experiment: torsin A binders from cell lysate, primary screen, small-molecule microarray, wild-type, 635/667 nm (AID 1149); settings: COS7 hTOR1A-WT lysate, 635 nm fluorescence, higher = more signal
Torsin-1A (Homo sapiens), sequence (O14656 whole entry, looked up): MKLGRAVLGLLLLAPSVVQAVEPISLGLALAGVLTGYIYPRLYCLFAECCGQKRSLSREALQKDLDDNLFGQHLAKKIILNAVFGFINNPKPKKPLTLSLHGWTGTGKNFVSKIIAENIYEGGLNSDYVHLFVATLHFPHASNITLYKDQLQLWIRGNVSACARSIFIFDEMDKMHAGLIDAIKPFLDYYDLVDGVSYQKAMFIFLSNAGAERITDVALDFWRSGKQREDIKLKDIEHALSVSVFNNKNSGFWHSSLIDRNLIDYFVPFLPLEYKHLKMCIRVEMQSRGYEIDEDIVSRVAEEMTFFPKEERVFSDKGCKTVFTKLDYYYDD

[9] = target: Torsin-1A (Homo sapiens) (UniProt O14656); experiment: small-molecule binders of mutant TOR1A in lysate, primary screen, cell lysate, small-molecule microarray, COS7 lysate, 635/667 nm fluorescence (AID 1150); settings: COS7 hTOR1A mutant lysate, 635 nm fluorescence, higher = more signal;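 note: score pools 667 nm emission and signal to noise measuring lysate protein binding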
[10] = system: Sonic hedgehog protein (Shh); experiment: small-molecule binders of Shh protein, primary screen, biochemical, small-molecule microarray, 635/667 nm fluorescence (AID 1151); settings: small-molecule microarray binding, 635 nm fluorescence; higher = more signal;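 note: Shh protein binding to compounds spotted on small-molecule microarray slides; score combines spot fluorescence intensity with signal-to-noise across triplicate slides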
[11] = E. coli DRC41 culture turbidity changes, primary screen, E. coli filamentation inducer project, strain DRC41, OD650, 48 h (AID 1152);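 note: E. coli MC1000 strain DRC41 lacking acrAB efflux pump and sulA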; settings: E. coli DRC41 (acrAB sulA), higher = more signal, called active from +8 up or from −8 down
[12] = small-molecule binders of probe aLefty1, primary screen, biochemical, small-molecule microarray, 635/667 nm fluorescence (AID 1153); settings: higher = more signal;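 note: score merges spot fluorescence with signal-to-noise ratio from the scanned slide images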
[13] = PSAC antagonists in infected red cells, primary screen, cell-based, P. falciparum Indochina, OD700, 1 h (AID 1154); settings: P. falciparum Indochina infected RBC osmotic lysis, higher = more signal, called active from +8 up or from −8 down
[14] = PSAC antagonists in infected red cells, primary screen, cell-based, P. falciparum Indochina, OD700, 2 h (AID 1155);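 note: lysis reports solute entry through the parasite surface anion channel PSAC; channel blockers reduce lysis of infected cells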; settings: P. falciparum Indochina infected erythrocytes, osmotic lysis OD700; higher = more signal, called active from +8 up or from −8 down
[15] = osmotic lysis modulators in infected erythrocytes, primary screen, PSAC antagonist project, cell-based, P. falciparum Indochina, OD700, 3 h (AID 1156); settings: higher = more signal, called active from +8 up or from −8 down
[16] = PSAC antagonists in infected red cells, primary screen, cell-based, P. falciparum Indochina, OD700, 18 h (AID 1157); settings: P. falciparum Indochina infected erythrocytes, osmotic lysis OD700, 18 h; higher = more signal, called active from +8 up or from −8 down
[17] = modulators of S6 phosphorylation in cells, primary screen, cell-based, A549, cytoblot, luminescence, serum-stimulated (AID 1158); settings: A549 phospho-S6 cytoblot, 5 h, higher = more signal;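 note: serum-stimulated A549 lung adenocarcinoma cells; signal is phosphorylated S6 detected by cytoblot immunostaining with HRP secondary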
[18] = target: NADPH oxidase 2 (Homo sapiens) (UniProt P04839); experiment: NOX2-dependent H2O2 signal modulators, primary screen, NOX inhibitor project, cell-based, HEK293-NOX2, PMA-stimulated, Amplex Red fluorescence (AID 1159); settings: 45 min, higher = more signal, called active from +8 up or from −8 down; note: test concentration not given here
NADPH oxidase 2 (Homo sapiens), sequence (P04839 whole entry, looked up): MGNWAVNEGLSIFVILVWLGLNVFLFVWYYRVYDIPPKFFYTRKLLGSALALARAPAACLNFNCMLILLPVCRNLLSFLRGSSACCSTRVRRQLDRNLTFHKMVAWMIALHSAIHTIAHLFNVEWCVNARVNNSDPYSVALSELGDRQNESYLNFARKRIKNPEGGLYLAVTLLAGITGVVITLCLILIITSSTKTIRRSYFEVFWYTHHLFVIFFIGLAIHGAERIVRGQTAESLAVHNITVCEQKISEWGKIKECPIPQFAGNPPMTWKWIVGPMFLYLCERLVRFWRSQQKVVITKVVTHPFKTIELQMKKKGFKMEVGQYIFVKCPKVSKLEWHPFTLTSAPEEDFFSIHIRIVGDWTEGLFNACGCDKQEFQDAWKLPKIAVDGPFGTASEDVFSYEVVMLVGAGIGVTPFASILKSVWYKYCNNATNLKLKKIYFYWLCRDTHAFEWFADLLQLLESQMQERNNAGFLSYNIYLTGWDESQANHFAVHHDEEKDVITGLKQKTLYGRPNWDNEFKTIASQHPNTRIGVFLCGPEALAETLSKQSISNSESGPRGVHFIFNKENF

[19] = target: NADPH oxidase 4 (Homo sapiens) (UniProt Q9NPH5); experiment: NOX4-dependent H2O2 signal modulators, primary screen, NOX inhibitor project, cell-based, HEK293-NOX4, tetracycline-induced, Amplex Red fluorescence (AID 1160); settings: 45 min, higher = more signal, called active from +8 up or from −8 down
NADPH oxidase 4 (Homo sapiens), sequence (Q9NPH5 whole entry, looked up): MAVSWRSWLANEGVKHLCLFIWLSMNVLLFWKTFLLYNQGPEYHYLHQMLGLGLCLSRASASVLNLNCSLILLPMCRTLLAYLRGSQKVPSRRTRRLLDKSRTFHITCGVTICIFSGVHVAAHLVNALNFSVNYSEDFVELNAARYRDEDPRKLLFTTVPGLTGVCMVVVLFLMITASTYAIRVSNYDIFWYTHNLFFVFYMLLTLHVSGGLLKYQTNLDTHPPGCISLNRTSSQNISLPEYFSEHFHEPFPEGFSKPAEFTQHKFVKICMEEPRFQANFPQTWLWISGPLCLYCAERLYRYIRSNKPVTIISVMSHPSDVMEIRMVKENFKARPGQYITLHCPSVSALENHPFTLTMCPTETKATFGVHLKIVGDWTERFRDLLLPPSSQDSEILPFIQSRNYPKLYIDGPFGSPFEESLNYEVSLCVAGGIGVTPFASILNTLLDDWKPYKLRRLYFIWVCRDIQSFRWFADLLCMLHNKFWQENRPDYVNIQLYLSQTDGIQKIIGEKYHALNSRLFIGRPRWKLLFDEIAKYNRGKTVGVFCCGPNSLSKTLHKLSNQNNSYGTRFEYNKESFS

[20] = target: NADPH oxidase 5 (Homo sapiens) (UniProt Q96PH1); experiment: NOX5-dependent H2O2 signal modulators, primary screen, NOX inhibitor project, cell-based, HEK293-NOX5, Amplex Red fluorescence (AID 1161); settings: HEK293-NOX5, ionomycin, 45 min, higher = more signal
NADPH oxidase 5 (Homo sapiens), sequence (Q96PH1 whole entry, looked up): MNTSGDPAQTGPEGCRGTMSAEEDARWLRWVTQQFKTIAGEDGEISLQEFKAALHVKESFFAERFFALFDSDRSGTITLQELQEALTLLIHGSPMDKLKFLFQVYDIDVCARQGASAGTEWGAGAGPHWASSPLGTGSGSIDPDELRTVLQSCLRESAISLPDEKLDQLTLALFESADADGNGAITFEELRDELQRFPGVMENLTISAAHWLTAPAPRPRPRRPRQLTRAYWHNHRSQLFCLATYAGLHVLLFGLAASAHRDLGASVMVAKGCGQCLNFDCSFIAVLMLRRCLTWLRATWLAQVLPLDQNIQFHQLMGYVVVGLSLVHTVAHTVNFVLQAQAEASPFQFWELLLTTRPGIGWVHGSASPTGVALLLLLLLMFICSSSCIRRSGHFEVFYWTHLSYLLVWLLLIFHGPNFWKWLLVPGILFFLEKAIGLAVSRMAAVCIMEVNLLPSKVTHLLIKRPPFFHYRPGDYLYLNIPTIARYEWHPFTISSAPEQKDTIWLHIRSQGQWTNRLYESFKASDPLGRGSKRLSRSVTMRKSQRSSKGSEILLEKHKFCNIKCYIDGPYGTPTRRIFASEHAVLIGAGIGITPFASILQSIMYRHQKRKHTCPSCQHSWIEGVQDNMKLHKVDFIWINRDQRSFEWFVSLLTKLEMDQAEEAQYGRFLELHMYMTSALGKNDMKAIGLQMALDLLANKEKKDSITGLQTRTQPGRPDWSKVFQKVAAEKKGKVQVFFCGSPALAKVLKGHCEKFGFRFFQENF

Row | Compound | composite z-score [1] | z-score [2] | z-score [3] | z-score [4] | z-score [5] | composite z-score [6] | composite z-score [7] | composite z-score [8] | composite z-score [9] | composite z-score [10] | z-score [11] | composite z-score [12] | z-score [13] | z-score [14] | z-score [15] | z-score [16] | z-score [17] | z-score [18] | z-score [19] | z-score [20]
1 | C=CC[C@]1(C(=O)NCCCOC)N=C(c2ccc(OCCCO)cc2)O[C@H]1c1ccccc1CN=[N+]=[N-] | 1.11 | -1.34 (inactive) | 0.162 (inactive) | 1.49 (inactive) | -1.41 (inactive) | 0.828 | 0.149 | 0.883 | 0.749 | -0.0138 | -0.653 (inactive) | 0.443 | 13.6 (active) | 1.21 (inactive) | 1.37 (inactive) | 0.424 (inactive) | -0.102 | 0.324 (inactive) | 0.649 (inactive) | -0.973
2 | COc1ccc([Si](C)(C)[C@@H]2[C@@H](CC(=O)N3CCC[C@H]3CO)O[C@]3(C(=O)N(c4ccccc4)c4ccccc43)[C@H]2C)cc1 | 0.155 | -4.58 (inactive) | 0.439 (inactive) | -0.0815 (inactive) | 0.334 (inactive) | 0.578 | 0.0047 | 0.491 | 0.466 | 1.53 | 2.66 (inactive) | -0.0718 | 0.616 (inactive) | -0.748 (inactive) | 1.1 (inactive) | -1.44 (inactive) | 0.499 | 2.54 (inactive) | 1.74 (inactive) | 2.4
3 | C=CCNC(=O)[C@H]1[C@@H]2C(=O)O[C@@H](c3ccccc3)[C@@H](c3ccccc3)N2[C@@H](c2ccccc2OCCO)[C@]12C(=O)Nc1ccc(C#CCCO)cc12 | 0.805 | -3.21 (inactive) | 0.481 (inactive) | -0.141 (inactive) | 4.71 (inactive) | -0.378 | -0.0944 | -0.897 | -0.202 | -0.322 | -0.849 (inactive) | -0.133 | 9.4 (active) | 1.75 (inactive) | -0.56 (inactive) | 0.982 (inactive) | 0.0418 | 1.76 (inactive) | -0.546 (inactive) | 1.93
4 | CC(=O)n1cc(C(O)C2C=CC3C(=O)N(c4ccccc4)C(=O)C3N2Nc2ccc([N+](=O)[O-])cc2)c2ccccc21 (stereo not given) | 0.199 | -0.547 (inactive) | -0.197 (inactive) | -0.322 (inactive) | -0.647 (inactive) | 0.808 | -0.0371 | -0.268 | 0.475 | -0.0727 | -1.2 (inactive) | 0.272 | 17 (active) | 3.57 (inactive) | 1.13 (inactive) | 0.954 (inactive) | -0.75 | -0.808 (inactive) | -2.56 (inactive) | -1.91
5 | CC(C)NC(=O)[C@@]1(c2ccc([N+](=O)[O-])cc2)CC(=O)N(C2CCCCC2)[C@@H]1c1ccc(CO)cc1I | -0.0239 | -4.27 (inactive) | 1.11 (inactive) | 1.04 (inactive) | -0.727 (inactive) | -0.154 | 0.0497 | 0.0498 | 0.242 | -0.241 | 1.36 (inactive) | 0.533 | 15.8 (active) | 2.08 (inactive) | 1.07 (inactive) | 0.966 (inactive) | -0.0892 | 0.824 (inactive) | -1.57 (inactive) | 1.45
6 | COCCOC(=O)N1C(=O)[C@@]2(c3cc(C#CCC(C(=O)OC)C(=O)OC)ccc31)[C@H](C(=O)N1CCN(c3ncccn3)CC1)[C@H]1C(=O)O[C@H](c3ccccc3)[C@H](c3ccccc3)N1[C@@H]2c1ccccc1OCCO | 0.833 | -3.78 (inactive) | 1.13 (inactive) | -0.337 (inactive) | -0.374 (inactive) | 0.39 | 0.326 | 0.135 | 0.579 | 2.19 | -0.646 (inactive) | 0.312 | 3.14 (inactive) | 1.55 (inactive) | 0.391 (inactive) | 0.533 (inactive) | 0.0555 | 1.45 (inactive) | 0.851 (inactive) | 1.3
7 | CNS(=O)(=O)c1ccc(C)cc1 | 0.365 | -1.48 (inactive) | -0.307 (inactive) | -0.0576 (inactive) | -0.391 (inactive) | 0.385 | -0.231 | 0.293 | 0.371 | 0.962 | 2.78 (inactive) | -0.371 | -0.699 (inactive) | -1.07 (inactive) | -0.886 (inactive) | -2.23 (inactive) | 0.929 | 2.36 (inactive) | 0.878 (inactive) | 0.669
8 | COc1ccc([C@H]2OC[C@@H]3C[C@@H](Cc4ccccc4)C(=O)N32)cc1 | 0.157 | -0.316 (inactive) | 1.01 (inactive) | 0.978 (inactive) | 0.627 (inactive) | -0.679 | -0.0403 | 0.656 | 0.556 | 1.33 | -0.783 (inactive) | 0.25 | 2.1 (inactive) | 0.0371 (inactive) | -0.59 (inactive) | 0.308 (inactive) | -0.597 | 1.25 (inactive) | 0.524 (inactive) | -0.604
9 | COC(=O)[C@@]1(CCS(=O)(=O)c2ccccc2)N=C(c2ccc(OCCCO)cc2)O[C@H]1c1ccccc1CN=[N+]=[N-] | 0.351 | -2.7 (inactive) | 0.945 (inactive) | 1.38 (inactive) | -1.43 (inactive) | 0.415 | 0.0808 | 0.252 | 0.869 | 0.281 | -0.146 (inactive) | 0.365 | 19.6 (active) | 3.74 (inactive) | 1.26 (inactive) | 1.33 (inactive) | 0.208 | -0.899 (inactive) | 0.495 (inactive) | -0.807
